High-throughput results: PubChem, National Center for Advancing Translational Sciences (NCATS)
This is a sample that favours compounds with a hit; in the whole collection about 5.9% have one here.
KB-3-1 cytotox: KB-3-1 parental cell cytotoxicity | KB-3-1 viability, CellTiter-Glo ATP luminescence, 72 h | Potency, µM (doses to about 46.1 µM), most hits filed as cytotoxic | 1.4% of 400,000 active | AID 1347075; also: % is scaled to controls: 0 for no effect and ±100 for the full control effect; nearly all actives have a fitted effect of over 60% in size
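Parental KB-3-1 viability, qHTS format: 72 h compound exposure, 37 °C; CellTiter-Glo; media-only wells and DMSO plates as controls; concentration-effect fits on corrected data.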
ATXN viability: reduces viability in counter-screen for ATXN expression inhibitors; S2 cells (HEK-293 line with an ATXN2-luciferase reporter) viability, CellTiter-Fluor protease fluorescence, 24 h; Potency, µM (top dose mostly 56.7 µM), most hits filed as cytotoxic; 0.49% of 400,000 active; also: nearly all actives have a fitted effect of over 40% in size
ATXN2 expr inh: reduces ATXN2 reporter expression in HEK-293 cells | HEK-293 ATXN2-luciferase reporter, luminescence, 24 h | Potency, µM (top dose mostly 57 µM), for the others: at the top dose activity change, negative = inhibition, hits mostly inhibitors | 0.72% of 360,000 active | AID 1745845; also: % is scaled to controls: 0 for no effect and ±100 for the full control effect; nearly all actives have a fitted effect of over 55% in size
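ATXN2-luciferase reporter cells (luciferase flanked by upstream and downstream ATXN2 gene portions) were treated 24 h at 37 °C with compounds at up to 57 uM. SteadyGlo luminescence gave expression; GF-AFC fluorescence gave viability.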
HepG2 tox: kills HepG2 cells in TGF-b inhibitor counter-screen; HepG2 CAGA-GFP viability, ATP luminescence, 18 h; Potency, µM (series often up to 46.1 µM), without a hit: at the highest dose activity change, negative = cytotoxicity, most hits filed as cytotoxic; 0.76% of 410,000 active; AID 588856
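HepG2 CAGA-GFP cells (1000/well, DMEM with 1% FBS) received compound, then TGF-beta at 500 pg/mL final, and were incubated 18 hours at 37 degrees C. Viability was read by CellTiter-Glo luminescence. Media-only wells were set as complete cell-killing and DMSO as no toxicity.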
KB-V1 MDR tox: KB-V1 MDR subline cytotoxicity | Potency, µM (series often up to 46.1 µM), usual class: cytotoxic | KB-V1 MDR cells viability, CellTiter-Glo, 72 h | 3.4% of 400,000 active; also: % is scaled to controls: 0 for no effect and ±100 for the full control effect; nearly all actives have a fitted effect of over 60% in size
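Readout: CellTiter-Glo luminescence, 10 min after addition. Cells: KB-V1 MDR subline, 72 h at 37 degrees C with compound. Analysis: corrected, normalized data fitted to concentration-effect curves.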
TGFb SMAD3 inh: TGF-b pathway inhibition | AID 588855 | HepG2 CAGA-GFP TGF-b/SMAD3 reporter, GFP fluorescence, 18 h; TGF-beta stimulated, 500 pg/mL final | 1.2% of 410,000 active | Potency, µM (series often up to 46.1 µM), for inactives: at the highest dose activity, negative = inhibition, actives largely listed as inhibitors; also: % is scaled to controls: 0 for no effect and ±100 for the full control effect; nearly all actives have a fitted effect of over 65% in size
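HEPG2 CAGA-GFP, 1000 cells/well; 2 h settle, 37 C; cpd via pin tool; TGF-b 500 pg/mL final; 18 h, 37 C; GFP imaging ex488/em500-530; %Activity normalised to -TGF-b and +DMSO controls; CRC fit, curve class.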
An asterisk follows results filed as active; i = inactive; ? = inconclusive; . = no result given; [ ] = another dose, or the depositor's remark. Calls follow the shape of the dose curve; as a rule, active = well fitted curve in the direction sought with a large enough effect; inconclusive = small, poorly fitted or top-dose-only effect, or another doubt; inactive = no such curve, though single readings can be large; an effect the other way counts as inactive or inconclusive. Potency is read from the fitted curve at half-maximal effect.

SMILES	KB-3-1 cytotox	ATXN viability	ATXN2 expr inh	HepG2 tox	KB-V1 MDR tox	TGFb SMAD3 inh
COc1cc(/C=N/NC(=O)c2ccc(Cn3cc([N+](=O)[O-])cn3)o2)cc(Br)c1O	i	i	-3%	-82%	i	16µM*
Cc1ccc(C)c(N2CCN(C(=O)CCS(=O)(=O)c3cc4c(cc3Cl)NC(=O)CO4)CC2)c1	?	?	?	-20%	16µM*	-18%
Cc1ccc2nc(-c3ccc(C)c(NC(=O)COc4ccc(Cl)cc4)c3)oc2c1	i	.	.	4%	i	19%
O=C(CCC1CCCC1)Nc1ccccc1-c1ccccc1	i	i	10%	-3%	18µM*	-19%
CC1CCCC(C)N1C(=C(Cl)Cl)C(=C1SCCS1)[N+](=O)[O-] (centres undefined)	26µM*	i	-37%	-41%	?	?
O=C(Nc1ccccn1)c1cc2ccccc2o1	?	i	16µM*	7.9µM*	?	0%
CC(C=CC1=C(C)CCCC1(C)C)=CC=CC(C)=CC(=O)O	.	.	-17%	.	.	.
C/C(=C\C(=O)c1ccc(F)cc1)Nc1ccc(N2CCOCC2)cc1	i	?	-10%	0%	21µM*	-21%
N#Cc1cnn2c(-c3cccc(C(F)(F)F)c3)ccnc12	i	i	.	-15%	i	-29%
COc1ccc(NS(=O)(=O)c2cc(-c3cnc(C4CC4)o3)ccc2C)cc1	13µM*	?	.	-32%	?	-24%
O=C(Nc1ccc2ccccc2c1)Nc1nnc(-c2ccccc2)s1	i	.	.	.	i	.
COc1ccccc1-n1c(=O)n(C)c2c(C(N)=O)nc(-c3cc(OC)c(OC)c(OC)c3)nc21	i	i	-12%	-23%	i	37%
CCCOc1ccc(C(=O)Nc2cccc(NC(=O)c3ccc(Cl)cc3Cl)c2)cc1	i	?	-14%	11µM*	?	?
CNC(=O)c1ccsc1NC(=O)c1ccc(S(=O)(=O)N2CCCc3ccccc32)cc1	8.2µM*	i	?	-17%	?	?
Cc1c(NC(=O)CSc2nc(-c3ccco3)cc(C(F)(F)F)n2)c(=O)n(-c2ccccc2)n1C	i	i	0%	-4%	i	0%
COc1ccc(OC)c(NC(=O)N2CCN(Cc3nc4ccc(C)cc4o3)CC2)c1	i	i	5%	-20%	i	-25%
Cc1ccc(S(=O)(=O)CC2CSc3nc(N)cc(=O)n32)cc1 (centres undefined)	i	i	0%	5%	i	0%
O=C(Nc1cc(Cl)cc(Cl)c1)c1cccc(OC(F)F)c1	13µM*	i	?	-49%	16µM*	?
N#CCc1nc2c3c4c(sc3ncn2n1)CCCC4	2.3µM*	i	.	-2%	?	-3%
CCOC(=O)[C@]12CCCC=C1N(Cc1ccco1)C(=O)[C@H](CC(=O)NCc1cccs1)C2	i	?	7%	.	i	.
CCOC(=O)c1cnc(-n2cc(C)cn2)nc1NCc1ccc2c(c1)OCO2	i	i	-5%	1%	4.1µM*	10%
O=C(C1CCN(c2nc3ccccc3[nH]2)CC1)N1CCN(c2ccccc2)CC1	i	.	.	-1%	i	1%
O=C(Nc1cc(Cl)ccc1O)c1cc2nc(-c3ccc4c(c3)OCO4)cc(C(F)(F)F)n2n1	i	i	6%	-1%	i	-1%
CC(=O)c1cccc(Nc2c3c(nc4ccccc24)CCC3)c1	1.8µM*	?	?	-28%	i	?
C[C@H](CO)N1C[C@H](C)[C@@H](CN(C)CC2CC2)Oc2c(NC(=O)Cc3ccccc3)cccc2C1=O	6.5µM*	?	-15%	-13%	?	-21%
SMILES	KB-3-1 cytotox	ATXN viability	ATXN2 expr inh	HepG2 tox	KB-V1 MDR tox	TGFb SMAD3 inh
CCOc1cc(CNC(=O)NC2COc3ccc(OC)cc3C2)cc(OCC)c1OCC (centres undefined)	i	.	.	-34%	i	-27%
O=C(Nc1ccc(Cl)c(C(F)(F)F)c1)Nc1nnc(-c2ccncc2)s1	?	.	.	.	i	.
COCCNC(=O)/C(C#N)=C/c1ccc(-c2ccc(S(=O)(=O)N3CCOCC3)cc2)o1	i	i	-4%	2%	i	-18%
Cc1ccc(-c2cc(-c3cccc(F)c3)n[nH]2)c(O)c1	i	i	96%	-30%	i	?
Cc1cc(C)c(S(=O)(=O)c2ccccc2C)c(Oc2ccccc2)n1	?	?	-7%	-14%	21µM*	?
Cc1ccc(NC(=O)c2oc3ccc(S(=O)(=O)N4CCCCCC4)cc3c2C)cc1Cl	i	i	-2%	-2%	i	17%
CO[C@H]1[C@H](NC(=O)c2ccco2)c2ccccc2C12CCN(Cc1cnc(N(C)C)s1)CC2	.	i	.	.	.	.
COc1ccccc1C(=O)NC(CCSC)C(=O)NCC(c1cccs1)N(C)C (centres undefined)	i	i	5%	16%	?	-14%
CCc1cc2c(=O)n(Cc3ccco3)c(SCC(=O)N3CCCc4ccccc43)nc2s1	i	?	-12%	-16%	i	-7%
Cc1ccc2cc(C#N)c(SCc3nnc(-c4ccccc4[N+](=O)[O-])o3)nc2c1	9.2µM*	i	-18%	-22%	13µM*	-23%
CCOC(=O)c1c(N)n(-c2ccc(OCC)cc2)c2nc3ccccc3nc12	i	i	-7%	-15%	i	15%
Cn1c(N/N=C/c2cc3ccccc3nc2Cl)nc2ccccc21	?	i	5%	5.6µM*	?	147%
CC1CC(C)CN(S(=O)(=O)c2ccc(Oc3ccc([N+](=O)[O-])cc3)cc2)C1 (centres undefined)	?	i	-33%	-9%	13µM*	?
CC(C)CCNC(=O)c1ccc(NC(=O)N2CCCCc3ccccc32)cc1	i	i	5%	6%	?	5%
N#CC1=C(N)C(C#N)(C#N)[C@H](c2c(F)cccc2F)[C@H]2CC3(CC=C12)OCCO3	6.5µM*	?	?	-48%	?	-14%
Cc1nn2c(=O)cc(COC(=O)c3ccc(NC(=O)COc4ccc(Cl)cc4)cc3)nc2s1	.	.	.	-16%	.	?
CCCn1c(NCc2cc(OC)ccc2OC)nc2ccccc21	i	i	34%	-24%	4.1µM*	20%
O=C(NCC(=O)N1CCN(Cc2ccccc2)CC1)c1ccc(Cl)cc1	?	i	-34%	22%	i	2%
COc1ccc(S(=O)(=O)n2ccc(-c3ccc4c(c3)CCC(C)(C)O4)n2)cc1	i	i	19%	2%	12µM*	?
COc1ccc(-n2ccnc2SCC(=O)Nc2cc(C)on2)cc1	i	i	2%	-12%	?	25%
